Here are results for four compounds from PubChem BioAssay (NCI).

About 83,000 compounds went through this panel and 20% of them were active in at least one assay; those are over-represented in the sample as a whole.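 For each line, cells grew in 96-well plates with the test compound present at a single concentration for 48 hours.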 Calls of active or inactive are those of the source. How the source made its calls: active means growth percent below 10; inactive means the rest.

This test relates to HL-60(TB) leukemia. Description: NCI-60 one-dose screen, 48 h (100 = growth as untreated, 0 = no growth, -100 = all killed). The following applies: 10 µM unless noted.
On to `O=C1C=CC(=O)N1c1ccc(Cc2ccc(N3C(=O)C=CC3=O)cc2)cc1`, for which the growth was 9.02% (active). For `O=C(O)CCNC1CCCCC1`, the growth was 97.5% (inactive). Take `COc1cc2c(cc1OCCCCN1CCN(C(=S)SCCC(C#N)(c3ccccc3)c3ccccc3)CC1)N=C[C@@H]1CCCN1C2=O`: the growth is -40.8% (active). As for `CCCCC/C=C/CCC(=O)N[C@H]1[C@H](Oc2c3cc4cc2Oc2ccc(cc2Cl)[C@@H](O[C@@H]2O[C@H](CO)[C@@H](O)[C@H](O)[C@H]2NC(C)=O)[C@@H]2NC(=O)[C@H](NC(=O)[C@@H]4NC(=O)[C@H]4NC(=O)[C@@H](Cc5ccc(c(Cl)c5)O3)NC(=O)[C@@H](N)c3ccc(O)c(c3)Oc3cc(O)cc4c3)c3ccc(O)c(c3)-c3c(O[C@H]4O[C@H](CO)[C@@H](O)[C@H](O)[C@@H]4O)cc(O)cc3[C@H](C(=O)O)NC2=O)O[C@H](CO)[C@H](O)[C@@H]1O`, the growth was 105% (inactive).
